Measured values as given in PubChem BioAssay (NCATS).
Values joined by “and” are separate entries in the source; they are usually repeats but may differ in a detail not shown here. Identical values can stand only once. Records with an inconclusive call do not appear. Where a call stands in place of a potency, no number is given. Active and inactive are the calls of the source. Unless noted, the call rests on the fitted dose curve; in most records, active means well fitted curve in the direction sought with a large enough effect; inconclusive means small, poorly fitted or top-dose-only effect, or another doubt; inactive means no such curve, though single readings can be large; an effect the other way counts as inactive or inconclusive.

How the values were obtained:
[1] = qHTS assay for measurement of the activity of small molecule inhibitors on Zika virus induced Caspase-3 activity in human iPSC derived neural progenitor cells (hNPCs) (AID 1224857); conditions: hNPCs ZIKV-induced caspase-3/7, Caspase-Glo luminescence, 6 h; series mostly up to 45.7 µM; further: nearly all actives have a fitted effect of over 65% in size
Method in brief: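 In medium with heparin 2 ug/ml and cyclopamine 2 uM, hNPCs (350 cells/well) received compound for one hour and then Zika virus at 2 FFU/cell; caspase activity was measured by Caspase-Glo 3/7 luminescence 6 h post-infection.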

[2] = qHTS assay for measurement of the activity of small molecule inhibitors on Zika virus induced Caspase-3 activity in human astrocytoma cells (AID 1224859); conditions: SNB-19 ZIKV-induced caspase-3/7, luminescence, 6 h; series mostly up to 45.7 µM
Method in brief: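 A cell-based luminescent caspase-3/7 assay used SNB-19 cells infected with ZIKV (2 FFU/cell) for 6 h following 1 h compound pretreatment.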

[3] = qHTS assay to identify small molecule inhibitors of chordoma cells - UCH-1 (AID 1259355); conditions: UCH-1 chordoma viability, CellTiter-Glo, 48 h, combination, with auranofin plus four topoisomerase inhibitors; series mostly up to 46.1 µM; further: nearly all actives have a fitted effect of over 55% in size
Method in brief: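 Seed 800 cells per well; incubate overnight at 37 C, 5% CO2. Add test compounds (15 concentrations), then the auranofin–topoisomerase-agent combination. Incubate 48hr, add CellTiter-Glo, wait 30min, read luminescence.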

[4] = qHTS profiling for inhibitors of Plasmodium falciparum (3D7) proliferation (AID 743322; call rule not given here;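 further: infected erythrocytes exposed to compound for 72 h before lysis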); conditions: P. falciparum 3D7 proliferation; at 28.7 µM (top of the series) unless noted
Method in brief: (§1)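 Erythrocytes infected with P. falciparum (0.3% parasitemia, 2.5% hematocrit) incubated with compounds 72 h at 37 C, 5% CO2. Lysis with saponin/Triton buffer containing SYBR Green I, overnight at room temperature in the dark; DNA fluorescence (485/535 nm) normalised to 0.29 uM artemisinin and DMSO.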

[5] = qHTS profiling for inhibitors of Plasmodium falciparum (DD2) proliferation (AID 743323; call rule not given here); conditions: lower = more inhibition; at 28.7 µM (top of the series) unless noted
Method in brief: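 SYBR Green fluorescence (ex 485, em 535 nm) of lysed cultures gives parasite DNA content; wells normalized to artemisinin (0.29 uM) and DMSO controls. Infected red cells: 0.3% parasitemia, 2.5% hematocrit, 72 h, 37 C.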

[6] = qHTS profiling for inhibitors of Plasmodium falciparum (HB3) proliferation (AID 743324); conditions: Plasmodium falciparum HB3 blood-stage proliferation; at 28.7 µM (top of the series) unless noted
Method in brief: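 P. falciparum HB3 grown in erythrocytes (0.3% parasitemia, 2.5% hematocrit final) with compound for 72 h at 37 C, 5% CO2. Parasite DNA detected by SYBR Green after saponin/triton lysis overnight; normalized to 0.29 uM artemisinin and DMSO.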

[7] = qHTS profiling of the MIPE4 collection as inhibitors of Plasmodium falciparum (3D7) proliferation (AID 743344; call rule not given here); conditions: P. falciparum 3D7 in erythrocytes, SYBR Green DNA fluorescence, 72 h; at 28.5 µM (top of the series)
Method in brief: as §1

[8] = qHTS profiling of the MIPE4 collection as inhibitors of Plasmodium falciparum (DD2) proliferation (AID 743345; call rule not given here); conditions: P. falciparum Dd2 in erythrocytes, SYBR Green DNA, 72 h; at 28.5 µM (top of the series)
Method in brief: as §1

[9] = qHTS profiling of the MIPE4 collection as inhibitors of Plasmodium falciparum (DD2) proliferation (Rep 2) (AID 743346; call rule not given here); conditions: P. falciparum Dd2 in erythrocytes, SYBR Green DNA, 72 h; at 28.5 µM (top of the series)
Method in brief: as §1

[10] = qHTS profiling of the MIPE4 collection as inhibitors of Plasmodium falciparum (HB3) proliferation (AID 743347; call rule not given here); conditions: P. falciparum HB3 in erythrocytes, SYBR Green DNA, 72 h; at 28.5 µM (top of the series)
Method in brief: as §1

CN(C)CCCO[C@@H]1[C@H]2OC(C)(C)O[C@H]2O[C@@H]1C(O)CO (stereo not given in full)
outcome [1]: inactive | outcome [2]: inactive | activity, negative = inhibition [3]: -7.27% [at 1.88 µM] (inactive)

CC12CCC(CC1)C(C)(C)O2
outcome [1]: inactive | outcome [2]: inactive | Potency [3]: inactive

CC(=O)O[C@@]12CO[C@@H]1C[C@H](O)[C@@]1(C)C(=O)[C@H](O)C3=C(C)[C@@H](OC(=O)[C@H](O)[C@@H](NC(=O)OC(C)(C)C)c4ccccc4)C[C@@](O)([C@@H](OC(=O)c4ccccc4)[C@H]21)C3(C)C
remaining parasite growth % (stronger effect = lower value) [4]: 7.64% and -0.123% | activity, percent of control [5]: 14.2% and 11.9% | remaining proliferation (% of control), lower = more inhibition [6]: 0.549% and 1.1% | outcome [1]: inactive | outcome [2]: inactive | Potency [3]: inactive

COc1ccc(Cl)cc1C(=O)NCCc1ccc(S(=O)(=O)NC(=O)NC2CCCCC2)cc1
outcome [1]: inactive | outcome [2]: inactive | Potency [3]: inactive

O=C1Nc2ccc(Cl)cc2[C@@](C#CC2CC2)(C(F)(F)F)O1
remaining parasite growth % (stronger effect = lower value) [4]: 6.68% [at 57.5 µM] | activity, percent of control [5]: 22.7% [at 57.5 µM] | remaining proliferation (% of control), lower = more inhibition [6]: 11.8% [at 57.5 µM] | outcome [1]: inactive | outcome [2]: inactive | Potency [3]: inactive

CC1CC(OC(=O)C(O)c2ccccc2)CC(C)(C)N1C (stereo not given)
outcome [1]: inactive | outcome [2]: inactive | Potency [3]: inactive

Cc1cc(N)c2ccccc2[n+]1CCCCCCCCCC[n+]1c(C)cc(N)c2ccccc21
outcome [1]: inactive | outcome [2]: inactive | Potency [3]: inactive

Cc1ccc(C(C)C)cc2c(C)ccc1-2
outcome [1]: inactive | outcome [2]: inactive | Potency [3]: inactive

N[C@H](C(=O)O)c1ccc(O)cc1
outcome [1]: inactive | outcome [2]: inactive | Potency [3]: inactive

[O-][n+]1cccc(CO)c1
outcome [1]: inactive | outcome [2]: inactive | Potency [3]: inactive

CCN(CC)CCSC(=O)C(c1ccccc1)c1ccccc1
outcome [1]: inactive | outcome [2]: inactive | Potency [3]: inactive

O=c1cc[nH]c(=S)[nH]1
outcome [1]: inactive | outcome [2]: inactive | Potency [3]: inactive

CCCCOc1cc(C(=O)OCCN(CC)CC)ccc1N
outcome [1]: inactive | outcome [2]: inactive | Potency [3]: inactive

C[C@H]1O[C@H](O[C@H]2[C@H](O)[C@@H](O)[C@@H](O[C@H]3[C@H](O)[C@@H](O)[C@H](O)O[C@@H]3CO)O[C@@H]2CO)[C@H](O)[C@@H](O)[C@@H]1N[C@H]1C=C(CO)[C@@H](O)[C@H](O)[C@H]1O
outcome [1]: inactive | outcome [2]: inactive | Potency [3]: inactive

Cc1c(Cl)cccc1Nc1ccccc1C(=O)O
outcome [1]: inactive | outcome [2]: inactive | Potency [3]: inactive

CN(C)CC[C@@H](c1ccc(Cl)cc1)c1ccccn1
remaining parasite growth % (stronger effect = lower value) [4]: 85.4% | activity, percent of control [5]: 44.8% | outcome [1]: inactive | outcome [2]: inactive

O=C(O)Cc1sc(-c2ccccc2)nc1-c1ccc(Cl)cc1
outcome [1]: inactive | Potency [3]: inactive

Cc1cc(C(C#N)c2ccc(Cl)cc2)c(Cl)cc1NC(=O)c1cc(I)cc(I)c1O (stereo not given)
outcome [1]: inactive | Potency [3]: inactive

[Cl][In]([Cl])[Cl]
outcome [1]: inactive | Potency [3]: inactive

NS(=O)(=O)c1cc2c(cc1Cl)NC(CSCc1ccccc1)=NS2(=O)=O
outcome [1]: inactive | Potency [3]: inactive

CC[N+](CC)(CC)CCOc1ccc(/C=C/c2ccccc2)cc1
outcome [1]: inactive | Potency [3]: inactive

COc1ccc2c(c1)C(=O)N(CCc1ccc(S(=O)(=O)NC(=O)NC3CCCCC3)cc1)C(=O)C2(C)C
outcome [1]: inactive | Potency [3]: inactive

C=CCn1c(=O)n([C@@H]2O[C@H](CO)[C@@H](O)[C@H]2O)c2nc(N)[nH]c(=O)c21
outcome [1]: inactive | Potency [3]: inactive

Oc1cccc(O)c1
outcome [1]: inactive | Potency [3]: inactive

Cc1cccc(Nc2cc(Cl)nc(SCC(=O)O)n2)c1C
outcome [1]: inactive | Potency [3]: inactive

Cc1cc2c(cc1S(N)(=O)=O)S(=O)(=O)CCC2
outcome [1]: inactive | Potency [3]: inactive

CN1CCN(C2Cc3ccccc3Sc3ccc(Cl)cc32)CC1 (stereo not given)
outcome [1]: inactive | Potency [3]: inactive

c1ccc(CN(CC2=NCCN2)c2ccccc2)cc1
outcome [1]: inactive | Potency [3]: inactive

CC(=O)Oc1c(C)c(C)c2c(c1C)CC[C@@](C)(CCC[C@H](C)CCC[C@H](C)CCCC(C)C)O2
outcome [1]: inactive | Potency [3]: inactive

CCCCC(CC)COC(=O)c1ccccc1O (stereo not given)
outcome [1]: inactive | Potency [3]: inactive

CN1CCC[C@@H]1Cc1c[nH]c2ccc(CCS(=O)(=O)c3ccccc3)cc12
outcome [1]: inactive | Potency [3]: inactive

CCCCc1ncc(/C=C(\Cc2cccs2)C(=O)O)n1Cc1ccc(C(=O)O)cc1
outcome [1]: inactive | Potency [3]: inactive

C[C@H]1O[C@@H](n2cc(F)c(=O)[nH]c2=O)[C@H](O)[C@@H]1O
outcome [1]: inactive | Potency [3]: inactive

CSc1ccc2c(c1)N(CCC1CCCCN1C)c1ccccc1S2 (stereo not given)
parasite growth, % of DMSO control [7]: 12.9% | parasite growth remaining, % of DMSO control (lower = more inhibition) [8]: 10.4% | parasite growth, % of control (lower = inhibition) [9]: 30.8% | growth, % of control [10]: 4.65% | outcome [1]: inactive | outcome [2]: inactive

Nc1ccc(S(=O)(=O)Nc2ccccc2)cc1
outcome [1]: inactive | Potency [3]: inactive

O=C(O)[C@H](O)c1ccccc1
outcome [1]: inactive | Potency [3]: inactive

CN1[C@@H]2CC[C@H]1CC(OC(=O)C(O)c1ccccc1)C2 (stereo not given in full)
outcome [1]: inactive | Potency [3]: inactive

c1ccc2c(CC3=NCCN3)cccc2c1
outcome [1]: inactive | Potency [3]: inactive

Nc1ccc(S(=O)(=O)NC(=O)c2ccccc2)cc1
outcome [1]: inactive | Potency [3]: inactive

N[C@@H](CSSC[C@H](N)C(=O)O)C(=O)O
activity change, negative = inhibition [1]: -8.71% [at 0.568 µM] (inactive) | Potency [3]: inactive

Nc1nc2c(ncn2CCC(CO)CO)c(=O)[nH]1
outcome [1]: inactive | Potency [3]: inactive

O=c1cc(CO)occ1O
outcome [1]: inactive | Potency [3]: inactive

CCCn1cnc2c1c(=O)n(CCCCC(C)=O)c(=O)n2C
outcome [1]: inactive | Potency [3]: inactive

CC(COc1ccccc1)NC(C)C(O)c1ccc(O)cc1 (stereo not given)
outcome [1]: inactive | Potency [3]: inactive

C[C@@H]1CCN(C(=O)[C@H](CCCN=C(N)N)NS(=O)(=O)c2cccc3c2NC[C@H](C)C3)[C@@H](C(=O)O)C1
outcome [1]: inactive | Potency [3]: inactive

COc1ccc2cc1Oc1cc3c(cc1OC)CC[N+](C)(C)[C@H]3Cc1ccc(cc1)Oc1c(OC)c(OC)cc3c1[C@@H](C2)[N+](C)(C)CC3
outcome [1]: inactive | Potency [3]: inactive

Oc1cn2c(n1)Nc1ccc(Cl)c(Cl)c1C2
outcome [1]: inactive | Potency [3]: inactive

O=S(=O)(O)NC1CCCCC1
outcome [1]: inactive | Potency [3]: inactive

CCN(CC)CCNC(C(=O)OCCC(C)C)c1ccccc1 (stereo not given)
outcome [1]: inactive | Potency [3]: inactive
